Read-out in experiment [1]: Transforming growth factor beta 1 (TGFb1), TGFB1 (gene 7040)
Put plainly: BSK_KF3CT_TGFb1: BioMAP Diversity Plus: KF3CT Assay for Transforming growth factor beta 1 (TGFb1) Biomarker Activity (AID 2283072). The conditions noted are these: primary human keratinocytes with fibroblasts; actives raise or lower the signal. In a few lines:
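ELISA quantifies TGF-b1 at 24 h post-dose in a primary human skin co-culture of keratinocytes and fibroblasts, with gain or loss judged against DMSO. Parallel SRB total-protein staining flags overt cytotoxicity.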

Read-out in experiment [2]: C-C motif chemokine 2 (Homo sapiens) (UniProt P13500)
The experiment can be described thus: BSK_KF3CT_MCP1: BioMAP Diversity Plus: KF3CT Assay for Monocyte Chemoattractant Protein 1 (MCP1/CCL2) Biomarker Activity (AID 2283073). The conditions noted are these: primary human keratinocytes with fibroblasts; actives raise or lower the signal. In a few lines:
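ELISA read-out of MCP-1, 24 h post-dose, in primary human skin keratinocytes co-cultured with fibroblasts. Parallel SRB staining monitors cytotoxicity; changes fitted both directions relative to DMSO.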

Read-out in experiment [3]: Matrix Metallopeptidase 9 (MMP9), MMP9 (gene 4318)
Put plainly: BSK_KF3CT_MMP9: BioMAP Diversity Plus: KF3CT Assay for Matrix Metallopeptidase 9 (MMP9) Biomarker Activity (AID 2283074). The conditions noted are these: primary human keratinocytes with fibroblasts; actives raise or lower the signal. In a few lines:
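ELISA read-out of MMP-9 at 24 h post-dosing in a co-culture of human skin keratinocytes and foreskin fibroblasts. Gain or loss of signal was fitted in both directions against DMSO.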

Read-out in experiment [4]: urokinase plasminogen activator (uPA), PLAU (gene 5328)
The experiment can be described thus: BSK_KF3CT_uPA: BioMAP Diversity Plus: KF3CT Assay for urokinase plasminogen activator (uPA) Biomarker Activity (AID 2283075). The conditions noted are these: primary human keratinocytes with fibroblasts; actives raise or lower the signal. The procedure, abridged: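 Skin co-culture (keratinocytes + foreskin fibroblasts), human primary; 24 h post-dose; uPA by ELISA; gain/loss fit vs DMSO baseline.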

Read-out in experiment [5]: E-selectin (Homo sapiens) (UniProt P16581)
Put plainly: BSK_LPS_Eselectin: BioMAP Diversity Plus: LPS Assay for Eselectin Biomarker Activity (AID 2283077). Particulars: primary human HUVEC with PBMC; actives raise or lower the signal. The procedure, abridged: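 E-selectin ELISA on LPS-stimulated endothelial cell/PBMC co-cultures, read 24 h post-treatment; gains and losses fitted against DMSO. Parallel SRB staining (0.1% SRB after 10% TCA fixation, 560 nm) flags overt cytotoxicity.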

Read-out in experiment [6]: Interleukin-8 (IL8), CXCL8 (gene 3576)
The experiment can be described thus: BSK_LPS_IL8: BioMAP Diversity Plus: LPS Assay for Interleukin-8 (IL8) Biomarker Activity (AID 2283078). The conditions noted are these: primary human HUVEC with PBMC; actives raise or lower the signal. The procedure, abridged:
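ELISA read-out of IL-8 after 24 h chemical treatment of LPS-activated endothelial/PBMC human primary co-cultures. Changes either up or down relative to DMSO; overt cytotoxicity checked by sulforhodamine B staining in parallel wells.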

Experiment [7] is described as follows: BSK_LPS_SRB: Viability Assessment in the BioMAP Diversity Plus: LPS Assay (AID 2283079).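 Note: total protein by sulforhodamine B absorbance as a cytotoxicity measure; measured one day after compound addition.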 The conditions noted are these: primary human HUVEC with PBMC. The procedure, abridged:
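SRB viability endpoint: cells fixed with 10% TCA, stained with 0.1% SRB, read at 560 nm, 24 h post-dose. HUVEC/PBMC co-culture; signal change in either direction scored relative to DMSO.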

Read-out in experiment [8]: Interleukin-1 alpha (IL1a), IL1A (gene 3552)
Put plainly: BSK_LPS_IL1a: BioMAP Diversity Plus: LPS Assay for Interleukin-1 alpha (IL1a) Biomarker Activity (AID 2283080). The conditions noted are these: primary human HUVEC with PBMC; actives raise or lower the signal. The procedure, abridged: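 Readout is IL-1a level by ELISA, 24 h post-dose, fitted as gain or loss relative to DMSO. System: LPS-activated human primary co-culture of vascular endothelium and peripheral blood mononuclear cells, with parallel SRB total-protein cytotoxicity.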

Read-out in experiment [9]: Monocyte Chemoattractant Protein-1 (MCP1), CCL2 (gene 6347)
The experiment can be described thus: BSK_LPS_MCP1: BioMAP Diversity Plus: LPS Assay for Monocyte Chemoattractant Protein-1 (MCP1) Biomarker Activity (AID 2283081). Particulars: primary human HUVEC with PBMC; actives raise or lower the signal. In a few lines:
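Secreted MCP-1 read by ELISA at 24 h post-dosing in an LPS-activated co-culture of endothelial cells with peripheral blood mononuclear cells. Fits run in both directions, DMSO as baseline; parallel SRB staining tracks overt cytotoxicity.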

Experiment [10] can be described thus: BSK_LPS_PGE2: BioMAP Diversity Plus: LPS Assay for Prostaglandin E2 (PGE2) Biomarker Activity (AID 2283082). Particulars: primary human HUVEC with PBMC; actives raise or lower the signal. The procedure, abridged: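 PGE2 release measured by ELISA in an LPS-activated co-culture of human umbilical vein endothelial cells and peripheral blood mononuclear cells, read at 24 h post-dosing. DMSO served as baseline for bidirectional curve fitting.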

Read-out in experiment [11]: Macrophage colony-stimulating factor (MCSF), CSF1 (gene 1435)
The experiment can be described thus: BSK_LPS_MCSF: BioMAP Diversity Plus: LPS Assay for Macrophage colony-stimulating factor (MCSF) Biomarker Activity (AID 2283083). The conditions noted are these: primary human HUVEC with PBMC; actives raise or lower the signal. In a few lines: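 Bidirectional fitting against DMSO was applied to M-CSF levels read by ELISA at 24 h post-dose. The system pairs human umbilical vein endothelium with peripheral blood mononuclear cells; parallel SRB staining tracked cytotoxicity.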

Read-out in experiment [12]: Tissue Factor, F3 (gene 2152)
Put plainly: BSK_LPS_TissueFactor: BioMAP Diversity Plus: LPS Assay for Tissue Factor Biomarker Activity (AID 2283084). The conditions noted are these: primary human HUVEC with PBMC; actives raise or lower the signal. In a few lines: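 Compound was added to an endothelial cell/PBMC co-culture, and after 24 h tissue factor (CD142) was read by ELISA. Gain or loss of signal was fitted against a DMSO baseline, and parallel SRB staining (560 nm) tracked overt cytotoxicity.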

Read-out in experiment [13]: Tumor necrosis factor (Homo sapiens) (UniProt P01375)
Put plainly: BSK_LPS_TNFa: BioMAP Diversity Plus: LPS Assay for Tumour Necrosis Factor alpha (TNFa) Biomarker Activity (AID 2283085).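 For AC50: TNFa protein level quantified by ELISA in the co-culture.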 The conditions noted are these: primary human HUVEC with PBMC; actives raise or lower the signal. The procedure, abridged: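 TNFa was quantified by ELISA in LPS-activated co-cultures of human endothelial cells and PBMC, 24 h post-dosing. Both increases and decreases versus DMSO were fitted.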

Read-out in experiment [14]: Vascular cell adhesion molecule 1 (VCAM1), VCAM1 (gene 7412)
The experiment can be described thus: BSK_LPS_VCAM1: BioMAP Diversity Plus: LPS Assay for Vascular cell adhesion molecule 1 (VCAM1) Biomarker Activity (AID 2283086). Particulars: primary human HUVEC with PBMC; actives raise or lower the signal. In a few lines:
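VCAM-1 quantified by ELISA in an LPS-activated co-culture of human endothelial cells and peripheral blood mononuclear cells, read 24 h post-treatment. Fitted in both directions versus DMSO; parallel SRB staining flags overt cytotoxicity.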

Read-out in another experiment: CD38, CD38 (gene 952)
Put plainly: BSK_SAg_CD38: BioMAP Diversity Plus: SAg Assay for CD38 Biomarker Activity (AID 2283087). Particulars: primary human HUVEC with PBMC; actives raise or lower the signal. The procedure, abridged:
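CD38 quantified by ELISA (fluorescence) in a superantigen-activated endothelial cell–PBMC co-culture at 24 h post-dose. Activity fitted in both directions relative to DMSO; parallel SRB and Alamar Blue cytotoxicity read-outs.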

Read-out in experiment [15]: CD40, CD40 (gene 958)
The experiment can be described thus: BSK_SAg_CD40: BioMAP Diversity Plus: SAg Assay for CD40 Biomarker Activity (AID 2283088). The conditions noted are these: primary human HUVEC with PBMC; actives raise or lower the signal. In a few lines: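 CD40 is measured by fluorescence ELISA in an endothelial/PBMC primary human co-culture at 24 h post-dose. Fitting is bidirectional, DMSO baseline. Parallel SRB staining (560 nm) flags cytotoxicity.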

Read-out in another experiment: CD69, CD69 (gene 969)
Put plainly: BSK_SAg_CD69: BioMAP Diversity Plus: SAg Assay for CD69 Biomarker Activity (AID 2283089). The conditions noted are these: primary human HUVEC with PBMC; actives raise or lower the signal. The procedure, abridged:
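HUVEC co-cultured with PBMC were dosed with chemical, and CD69 was measured by ELISA with fluorescence read-out 24 h later. Bidirectional curve fitting used DMSO as negative control and activity baseline.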

Read-out in experiment [16]: Monocyte Chemoattractant Protein-1 (MCP1), CCL2 (gene 6347)
Put plainly: BSK_SAg_MCP1: BioMAP Diversity Plus: SAg Assay for Monocyte Chemoattractant Protein-1 (MCP1) Biomarker Activity (AID 2283090). The conditions noted are these: primary human HUVEC with PBMC; actives raise or lower the signal. The procedure, abridged:
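Values derive from bidirectional fitting of ELISA-measured MCP1 against DMSO controls. Readings were taken 24 h after dosing human vascular endothelial cells co-cultured with peripheral blood mononuclear cells under superantigen stimulation.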

Read-out in experiment [17]: CD40, CD40 (gene 958)
The experiment can be described thus: BSK_LPS_CD40: BioMAP Diversity Plus: LPS Assay for CD40 Biomarker Activity (AID 2283076). The conditions noted are these: primary human HUVEC with PBMC; actives raise or lower the signal. The procedure, abridged: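 In the LPS system of human endothelial cells with peripheral blood mononuclear cells, CD40 levels were read by ELISA 24 h post-treatment. Signal changes in either direction were fitted against the DMSO baseline, with parallel SRB protein staining.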

Calls of active or inactive are those of the source. Rule for the calls: active = hit-call score of the fitted dose curve at least 0.9, where 1 is the maximum; inactive = score below 0.9.

Sequence of E-selectin (Homo sapiens) (P16581 whole entry, looked up): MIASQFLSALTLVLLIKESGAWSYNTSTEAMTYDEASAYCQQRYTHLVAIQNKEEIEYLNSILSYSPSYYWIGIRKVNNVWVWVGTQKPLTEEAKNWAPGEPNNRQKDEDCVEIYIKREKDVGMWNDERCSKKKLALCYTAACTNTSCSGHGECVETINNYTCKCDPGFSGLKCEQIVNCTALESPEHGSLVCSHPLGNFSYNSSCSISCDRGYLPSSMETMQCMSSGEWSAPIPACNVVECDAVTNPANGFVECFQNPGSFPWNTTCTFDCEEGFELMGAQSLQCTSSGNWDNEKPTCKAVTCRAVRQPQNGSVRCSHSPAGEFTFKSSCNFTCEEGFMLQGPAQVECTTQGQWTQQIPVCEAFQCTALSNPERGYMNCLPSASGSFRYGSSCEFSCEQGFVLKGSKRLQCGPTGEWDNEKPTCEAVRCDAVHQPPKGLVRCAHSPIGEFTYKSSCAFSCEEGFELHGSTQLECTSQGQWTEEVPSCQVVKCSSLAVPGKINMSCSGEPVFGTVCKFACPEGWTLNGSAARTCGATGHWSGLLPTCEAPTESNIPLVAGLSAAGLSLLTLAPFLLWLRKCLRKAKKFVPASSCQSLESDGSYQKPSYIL
Sequence of Tumor necrosis factor (Homo sapiens) (P01375 whole entry, looked up): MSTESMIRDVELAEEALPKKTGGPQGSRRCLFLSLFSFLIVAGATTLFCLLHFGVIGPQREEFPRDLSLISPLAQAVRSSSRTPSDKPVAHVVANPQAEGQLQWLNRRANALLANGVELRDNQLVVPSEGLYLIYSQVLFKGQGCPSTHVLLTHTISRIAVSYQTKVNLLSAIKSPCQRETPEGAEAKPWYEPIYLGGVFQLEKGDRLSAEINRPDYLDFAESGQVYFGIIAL

As for `CNC(=O)ON=C(C)SC`, the result in [1], in experiment [2], in experiment [3], in [4], in experiment [5] and in experiment [6] was inactive. Besides, the outcome in [7], in [8], in experiment [9], in [11], in [12] and in experiment [13] was inactive. In addition, the outcome in experiment [14] was “inactive”; with CD38, CD38 (gene 952), “inactive”; in the experiment with CD40, CD40 (gene 958) [15], “inactive”; with CD69, CD69 (gene 969) it was “inactive”; in experiment [16], “inactive”. Also, the AC50 (as a rule, the midpoint of the concentration-response curve, whichever way the signal moves) in experiment [10] was 0.564 µM (active).
Take `CNC(=O)Oc1cccc2c1OC(C)(C)O2`: the outcome in experiment [1], in experiment [2], in experiment [3], in experiment [4], in experiment [7] and in experiment [8] was inactive. Moreover, the outcome in [9] is “inactive”; in [10] it was “inactive”; in experiment [12], “inactive”; in the experiment with CD40, CD40 (gene 958) [15], “inactive”; in experiment [16], “inactive”. For the same molecule, the AC50 in experiment [5] was 20 µM (active); in experiment [6], 25.2 µM (active); in [11], 20 µM (active); in [13], 32.9 µM (active); in experiment [14], 20 µM (active); with CD38, CD38 (gene 952) it was 35.1 µM (active).
Regarding `CCOC(=O)CC(SP(=O)(OC)OC)C(=O)OCC` (stereo unspecified), the outcome is “inactive” in [1]; “inactive” in experiment [2]; “inactive” in [3]; “inactive” in experiment [4]; “inactive” in the experiment with CD40, CD40 (gene 958) [17]; “inactive” in experiment [6]. Moreover, the outcome in experiment [7], in experiment [8], in [9], in experiment [11], in [12] and in experiment [13] was inactive. Further, the outcome in experiment [14] is “inactive”; in the experiment with CD38, CD38 (gene 952) it was “inactive”; with CD69, CD69 (gene 969) it was “inactive”; in experiment [16], “inactive”. Moreover, the values for the AC50 in experiment [5] and in [10] were 2.5 µM (active) and 0.323 µM (active), respectively.
Turning to `Cc1cc(C2CC2)nc(Nc2ccccc2)n1`, the result in experiment [1], in experiment [2], in [3], in experiment [4], in experiment [5] and in [6] was inactive. Moreover, the outcome in [8] was “inactive”; in experiment [9], “inactive”; in [12], “inactive”; in experiment [13], “inactive”; with CD38, CD38 (gene 952), “inactive”; in experiment [16], “inactive”. Also, the AC50 is 24.7 µM (active) in [7]; 7.61 µM (active) in [10]; 20.3 µM (active) in experiment [11]; 15.7 µM (active) in experiment [14]; 16.2 µM (active) with CD40, CD40 (gene 958) [15].
Turning to `CCOP(=S)(OCC)Oc1ccc2c(C)c(Cl)c(=O)oc2c1`, the result in [1], in experiment [2], in experiment [3], in experiment [4], in experiment [5] and in experiment [6] was inactive. Further, the result in experiment [7], in [8], in experiment [9], in experiment [10], in [11] and in experiment [12] was inactive. Besides, the outcome is “inactive” in [13]; “inactive” in [14]; “inactive” with CD38, CD38 (gene 952); “inactive” in [16].
